Laboratory results taken from PubChem BioAssay AID1159580 (chemical genetic matrix, 2015).
“And” between values parts separate entries of the source, which are not always exact repeats. Equal values may be shown once. Among all 5,500 compounds or so, about 2,000 (36%) were called active. Roughly 18% stayed inconclusive and do not appear here. No stated cut-off is given here; in the data, active means normalized growth mostly below about 0.91 (no sharp cut-off); inconclusive means no clear call, values can overlap the other calls; inactive means mostly above about 0.92. The list shows a part of the results.

Test: chemical genetic growth profiling, strain panel (AID 1159580);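 further: tested at 20 µM; growth read once vehicle control cultures reached saturation at 30 °C; 1 = growth at the plate median or of vehicle wells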
Conditions: S. cerevisiae deletion strains, growth OD

Measured: normalized growth

CC(C)CCCC(C)C1CCC2C3CC(=O)[C@H]4C[C@@H](O)CC[C@]4(C)C3CC[C@]12C (stereo partly drawn)
active: locus YLR262C, strain YPT6 (second series), stronger effect = lower value 0.76
inactive: locus YAL021C, strain ccr4, stronger effect = lower value 0.997 | locus YAL026C, strain drs2, stronger effect = lower value 0.98 | locus YAL030W, strain snc1, stronger effect = lower value 1.01 | locus YBL061C, strain skt5, stronger effect = lower value 1 | locus YBR009C, strain hhf1, stronger effect = lower value 1 | locus YBR021W, strain FUR4, stronger effect = lower value 1.06 | locus YBR023C, strain chs3, stronger effect = lower value 1 | locus YBR171W, strain sec66, stronger effect = lower value 1 | locus YBR229C, strain ROT2, stronger effect = lower value 1.02 | locus YBR231C, strain swc5, stronger effect = lower value 0.975 | locus YBR279W, strain paf1, stronger effect = lower value 1.01 | locus YCL011C, strain gbp2, stronger effect = lower value 1.02 | locus YCL016C, strain dcc1, stronger effect = lower value 1.01 | locus YCL029C, strain bik1, stronger effect = lower value 1.01 | locus YCL061C, strain MRC1, stronger effect = lower value 1.01 | locus YCL069W, strain vba3, stronger effect = lower value 1.03 | locus YCR088W, strain abp1, stronger effect = lower value 1 | locus YDL005C, strain med2, stronger effect = lower value 1.01 | locus YDL035C, strain GPR1, stronger effect = lower value 1.01 | locus YDL040C, strain nat1, stronger effect = lower value 1.01 | locus YDL074C, strain BRE1, stronger effect = lower value 1.05 | locus YDL101C, strain DUN1, stronger effect = lower value 1.02 | locus YDL185W, strain tfp1, stronger effect = lower value 1.07 | locus YDL192W, strain arf1, stronger effect = lower value 1.02 | locus YDR001C, strain nth1, stronger effect = lower value 1.02 | locus YDR069C, strain doa4, stronger effect = lower value 1 | locus YDR101C, strain arx1, stronger effect = lower value 1.01 | locus YDR137W, strain rgp1, stronger effect = lower value 0.908 | locus YDR150W, strain NUM1, stronger effect = lower value 1 | locus YDR159W, strain sac3, stronger effect = lower value 0.963 | locus YDR162C, strain NBP2, stronger effect = lower value 1.04 | locus YDR195W, strain ref2 1.01 | locus YDR297W, strain sur2, stronger effect = lower value 1 | locus YDR318W, strain mcm21, stronger effect = lower value 1.01 | locus YDR334W, strain swr1, stronger effect = lower value 1.02 | locus YDR335W, strain msn5, stronger effect = lower value 1.02 | locus YDR388W, stronger effect = lower value 1.01 | locus YDR392W, strain spt3, stronger effect = lower value 0.942 | locus YDR502C, strain sam2, stronger effect = lower value 1.01 | locus YEL003W, strain gim4, stronger effect = lower value 1.01 | locus YEL037C, strain rad23, stronger effect = lower value 1 | locus YEL061C, strain CIN8 (second series), stronger effect = lower value 1.01 | locus YEL061C, strain CIN8, stronger effect = lower value 1 | locus YER015W, strain faa2, stronger effect = lower value 1 | locus YER016W, strain bim1, stronger effect = lower value 1.01 | locus YER110C, stronger effect = lower value 1 | locus YER111C, strain swi4, stronger effect = lower value 1 | locus YER155C, strain BEM2 (second series), stronger effect = lower value 1.07 | locus YER155C, strain BEM2, stronger effect = lower value 0.997 | locus YER167W, strain BCK2, stronger effect = lower value 1.03 | locus YFR010W, strain ubp6, stronger effect = lower value 1.02 | locus YGL078C, strain dbp3, stronger effect = lower value 1.01 | locus YGL086W, strain mad1, stronger effect = lower value 1.03 | locus YGL167C, strain pmr1, stronger effect = lower value 0.998 | locus YGL173C, strain kem1, stronger effect = lower value 1 | locus YGL227W, strain vid30, stronger effect = lower value 1.01 | locus YGL240W, strain doc1, stronger effect = lower value 0.904 | locus YGL248W, strain PDE1, stronger effect = lower value 1.01 | locus YGL253W, strain hxk2, stronger effect = lower value 1.02 | locus YGR135W, strain pre9, stronger effect = lower value 1 | locus YGR252W, strain gcn5, stronger effect = lower value 1.06 | locus YHR013C, strain ard1, stronger effect = lower value 1.01 | locus YHR027C, strain rpn1, stronger effect = lower value 1.01 | locus YHR030C, strain SLT2, stronger effect = lower value 1.02 and 1.05 | locus YHR079C, strain IRE1 (second series), stronger effect = lower value 0.99 | locus YHR079C, strain IRE1, stronger effect = lower value 1.04 | locus YHR094C, strain hxt1, stronger effect = lower value 1.01 | locus YHR129C, strain ARP1, stronger effect = lower value 1.02 | locus YHR142W, strain chs7, stronger effect = lower value 1.04 | locus YHR200W, strain rpn10, stronger effect = lower value 1.03 | locus YIL066C, strain RNR3, stronger effect = lower value 1.04 | locus YIL073C, strain SPO22, stronger effect = lower value 1.05 | locus YIL125W, strain kgd1, stronger effect = lower value 0.998 | locus YIR030C, strain dcg1, stronger effect = lower value 1.01 | locus YJL092W, strain hpr5, stronger effect = lower value 1.02 | locus YJL095W, strain BCK1 (second series), stronger effect = lower value 1.01 | locus YJL095W, strain BCK1, stronger effect = lower value 1.03 | locus YJL115W, strain asf1, stronger effect = lower value 0.991 | locus YJL129C, strain trk1, stronger effect = lower value 1.04 | locus YJL134W, strain LCB3, stronger effect = lower value 1.01 | locus YJL154C, strain vps35, stronger effect = lower value 1.02 | locus YJL164C, strain tpk1, stronger effect = lower value 1.01 | locus YJL166W, strain qcr8, stronger effect = lower value 1.06 | locus YJL168C, strain set2, stronger effect = lower value 1 | locus YJL187C, strain SWE1 (second series), stronger effect = lower value 1.01 | locus YJL187C, strain SWE1, stronger effect = lower value 1.02 | locus YJR043C, strain POL32, stronger effect = lower value 1.05 | locus YJR066W, strain TOR1, stronger effect = lower value 0.998 | locus YKL009W, strain mrt4, stronger effect = lower value 1.01 | locus YKL068W, stronger effect = lower value 1.02 | locus YKL085W, strain MDH1 (second series), stronger effect = lower value 1.01 | locus YKL085W, strain MDH1, stronger effect = lower value 1.01 | locus YKL160W, strain elf1, stronger effect = lower value 1.02 | locus YKL190W, strain CNB1, stronger effect = lower value 1.02 | locus YKR001C, strain vps1, stronger effect = lower value 1.02 | locus YKR026C, strain gcn3, stronger effect = lower value 1 | locus YKR091W, strain srl3, stronger effect = lower value 1.01 | locus YLL001W, strain dnm1, stronger effect = lower value 0.982 | locus YLL026W, stronger effect = lower value 0.999 | locus YLL041C, strain sdh2, stronger effect = lower value 1.01 | locus YLR027C, strain aat2, stronger effect = lower value 0.99 | locus YLR039C, strain RIC1, stronger effect = lower value 0.767 | locus YLR058C, strain SHM2, stronger effect = lower value 1.01 | locus YLR102C, strain apc9, stronger effect = lower value 1.01 | locus YLR113W, strain HOG1, stronger effect = lower value 0.986 | locus YLR221C, strain rsa3, stronger effect = lower value 0.991 | locus YLR258W, strain gsy2, stronger effect = lower value 0.994 | locus YLR262C, strain YPT6, stronger effect = lower value 0.831 | locus YLR268W, strain sec22, stronger effect = lower value 1.03 | locus YLR320W, strain mms22, stronger effect = lower value 1.02 | locus YLR330W, strain CHS5, stronger effect = lower value 1.01 | locus YLR342W, strain FKS1 (second series), stronger effect = lower value 1.02 | locus YLR342W, strain FKS1, stronger effect = lower value 1.01 | locus YLR357W, strain rsc2, stronger effect = lower value 1.04 | locus YLR370C, strain arc18, stronger effect = lower value 1.02 | locus YLR371W, strain rom2, stronger effect = lower value 1 | locus YLR384C, strain iki3, stronger effect = lower value 0.99 | locus YLR418C, strain cdc73, stronger effect = lower value 1.08 | locus YML016C, strain PPZ1, stronger effect = lower value 0.995 | locus YML032C, strain rad52, stronger effect = lower value 1 | locus YML120C, strain ndi1, stronger effect = lower value 1.02 | locus YML124C, strain tub3, stronger effect = lower value 1 | locus YMR058W, strain fet3, stronger effect = lower value 1.01 | locus YMR078C, strain ctf18, stronger effect = lower value 1.04 | locus YMR125W, strain sto1, stronger effect = lower value 1.02 | locus YMR129W, stronger effect = lower value 1 | locus YMR205C, strain PFK2, stronger effect = lower value 1.02 | locus YMR223W, strain ubp8, stronger effect = lower value 1.01 | locus YMR231W, strain pep5, stronger effect = lower value 1.02 | locus YMR307W, strain GAS1, stronger effect = lower value 1.12 | locus YNL067W, strain RPL9B, stronger effect = lower value 1.03 | locus YNL071W, strain lat1, stronger effect = lower value 1.02 | locus YNL183C, strain NPR1, stronger effect = lower value 1 | locus YNL209W, strain ssb2, stronger effect = lower value 1.01 | locus YNL233W, strain BNI4, stronger effect = lower value 1.04 | locus YNL248C, strain rpa49, stronger effect = lower value 1 | locus YNL250W, strain rad50, stronger effect = lower value 1 | locus YNL271C, strain bni1, stronger effect = lower value 1 | locus YNL298W, strain CLA4, stronger effect = lower value 1.01 | locus YNL307C, strain MCK1, stronger effect = lower value 1.04 | locus YNL322C, strain KRE1 (second series), stronger effect = lower value 1.01 | locus YNR049C, strain mso1, stronger effect = lower value 1 | locus YNR052C, strain pop2, stronger effect = lower value 0.997 | locus YOL006C, strain TOP1, stronger effect = lower value 1.14 | locus YOL012C, strain htz1 1.15 | locus YOL147C, strain pex11, stronger effect = lower value 1.01 | locus YOR001W, strain rrp6, stronger effect = lower value 0.969 | locus YOR061W, strain CKA2, stronger effect = lower value 1.02 | locus YOR069W, strain VPS5, stronger effect = lower value 1 | locus YOR070C, strain gyp1, stronger effect = lower value 0.989 | locus YOR080W, strain dia2, stronger effect = lower value 0.998 | locus YOR083W, strain WHI5, stronger effect = lower value 1.02 | locus YOR106W, strain vam3, stronger effect = lower value 1.02 | locus YOR136W, strain idh2, stronger effect = lower value 1 | locus YOR144C, strain elg1, stronger effect = lower value 1 | locus YOR184W, strain ser1, stronger effect = lower value 1.04 | locus YOR231W, strain MKK1, stronger effect = lower value 1.02 | locus YOR265W, strain rbl2, stronger effect = lower value 1 | locus YOR270C, strain vph1, stronger effect = lower value 1.04 | locus YOR290C, strain snf2, stronger effect = lower value 1.03 | locus YOR316C, strain cot1, stronger effect = lower value 1 | locus YPL051W, strain arl3, stronger effect = lower value 0.985 | locus YPL055C, strain LGE1, stronger effect = lower value 1.07 | locus YPL078C, strain atp4, stronger effect = lower value 1.02 | locus YPL106C, strain sse1, stronger effect = lower value 1.02 | locus YPL240C, strain hsp82, stronger effect = lower value 1.01 | locus YPL256C, strain CLN2, stronger effect = lower value 1.04 | locus YPR119W, strain clb2, stronger effect = lower value 1 | locus YPR141C, strain kar3, stronger effect = lower value 1.01 | locus YPR163C, strain tif3, stronger effect = lower value 1.01 | locus YPR167C, strain met16, stronger effect = lower value 0.995 | strain wtn01, stronger effect = lower value 1.03
